# According to paper PMC8384837, “Expanding the binding specificity for RNA recognition by a PUF domain”:
# Where a chain is given by its changes, count along the chain named.
# Tests used:
# Experiment in all cases: yeast three-hybrid, YBZ-1, SC-Leu-His + 0.5 mM 3-AT, 4 days
# Details in all cases: tags: N-Gal4 AD-HA kept; label: inside an RPR1-promoter hybrid RNA with tandem MS2 sites; ssRNA
# PUM1 PUF domain R5-RCG = PUM1 PUF domain R5-RCG (Homo sapiens, UniProt Q14671 828-1176, C1007R;R1008C;Q1011G)
# Procedure, shortened: (§1)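 Sequencing with Illumina followed PCR amplification of the repeat regions from transformants grown four days on SC-Leu (input) or SC-Leu-His + 0.5 mM 3-AT (selection). The transformants were strain YBZ-1 with a LexA–MS2 coat fusion and a HIS3 reporter, carrying Pumilio-1 PUF domain libraries and matching RNA elements. The interaction score is the log change in variant frequency from input to selection, computed in log2 with a pseudocount of 1 for absent variants.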
# PUM1 PUF domain R5-RMM = PUM1 PUF domain R5-RMM (Homo sapiens, UniProt Q14671 828-1176, C1007R;R1008M;Q1011M)
# Procedure, shortened: as §1
# PUM1 PUF domain R4-HNA = PUM1 PUF domain R4-HNA (Homo sapiens, UniProt Q14671 828-1176, N971H;H972N;Q975A)
# Procedure, shortened: as §1
# PUM1 PUF domain R8-HWD = PUM1 PUF domain R8-HWD (Homo sapiens, UniProt Q14671 828-1176, N1122H;Y1123W;Q1126D)
# Procedure, shortened: as §1
# PUM1 PUF domain R8-RHS = PUM1 PUF domain R8-RHS (Homo sapiens, UniProt Q14671 828-1176, N1122R;Y1123H;Q1126S)
# Procedure, shortened: as §1
# PUM1 PUF domain R2-CGI = PUM1 PUF domain R2-CGI (Homo sapiens, UniProt Q14671 828-1176, N899C;Y900G;Q903I)
# Procedure, shortened: as §1
# PUM1 PUF domain R6-RYL = biological target: T1, PUM1 PUF domain R6-RYL (Homo sapiens, UniProt Q14671 828-1176, N1043R;Q1047L)
# T1 sequence: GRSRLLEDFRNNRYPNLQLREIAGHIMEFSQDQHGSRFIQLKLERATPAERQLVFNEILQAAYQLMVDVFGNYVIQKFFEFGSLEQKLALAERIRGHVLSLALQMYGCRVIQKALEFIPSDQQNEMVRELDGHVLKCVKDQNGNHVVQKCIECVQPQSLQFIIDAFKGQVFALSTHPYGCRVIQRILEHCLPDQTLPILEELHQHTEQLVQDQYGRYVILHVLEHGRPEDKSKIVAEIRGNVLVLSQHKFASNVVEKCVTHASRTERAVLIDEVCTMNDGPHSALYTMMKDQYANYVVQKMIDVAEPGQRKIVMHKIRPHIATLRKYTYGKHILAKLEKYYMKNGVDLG
# Procedure, shortened: as §1
# PUM1 PUF domain R5-PHL = PUM1 PUF domain R5-PHL (Homo sapiens, UniProt Q14671 828-1176, C1007P;R1008H;Q1011L)
# Procedure, shortened: as §1
# PUM1 PUF domain R6-KWT = biological target: T2, PUM1 PUF domain R6-KWT (Homo sapiens, UniProt Q14671 828-1176, N1043K;Y1044W;Q1047T)
# T2 sequence: T1 sequence with R216K, Y217W, L220T
# Procedure, shortened: as §1
# PUM1 PUF domain R5-NSC = PUM1 PUF domain R5-NSC (Homo sapiens, UniProt Q14671 828-1176, C1007N;R1008S;Q1011C)
# Procedure, shortened: as §1
sequence,measurement,setting,value
GGCUAGAACUAGUGGAUCCCCCGGCGCCCGGCGGCUCGAGCCCGGGUAAGUGUCAAUAGUCUGCAUGCCGCCGGGCGCCAUGCCUGCAGGUCGACUCUAGAAAACAUG,binding signal,PUM1 PUF domain R5-RCG,3 log2 enrichment (interaction score)
same,binding signal,PUM1 PUF domain R5-RMM,2.73 log2 enrichment (interaction score)
GGCUAGAACUAGUGGAUCCCCCGGCGCCCGGCGGCUCGAGCCCGGGUAAGUGUACAUAGUCUGCAUGCCGCCGGGCGCCAUGCCUGCAGGUCGACUCUAGAAAACAUG,binding signal,PUM1 PUF domain R4-HNA,2.26 log2 enrichment (interaction score)
GGCUAGAACUAGUGGAUCCCCCGGCGCCCGGCGGCUCGAGCCCGGGUAAGCGUAAAUAGUCUGCAUGCCGCCGGGCGCCAUGCCUGCAGGUCGACUCUAGAAAACAUG,binding signal,PUM1 PUF domain R8-HWD,4.23 log2 enrichment (interaction score)
same,binding signal,PUM1 PUF domain R8-RHS,4.15 log2 enrichment (interaction score)
GGCUAGAACUAGUGGAUCCCCCGGCGCCCGGCGGCUCGAGCCCGGGUAAGUGUAAAUAGUCUGCAUGCCGCCGGGCGCCAUGCCUGCAGGUCGACUCUAGAAAACAUG,binding signal,PUM1 PUF domain R2-CGI,2.59 log2 enrichment (interaction score)
same,binding signal,PUM1 PUF domain R6-RYL,2.68 log2 enrichment (interaction score)
same,binding signal,PUM1 PUF domain R5-PHL,4.35 log2 enrichment (interaction score)
same,binding signal,PUM1 PUF domain R8-RHS,3.91 log2 enrichment (interaction score)
GGCUAGAACUAGUGGAUCCCCCGGCGCCCGGCGGCUCGAGCCCGGGUAAGUGUAUAUAGUCUGCAUGCCGCCGGGCGCCAUGCCUGCAGGUCGACUCUAGAAAACAUG,binding signal,PUM1 PUF domain R4-HNA,4.72 log2 enrichment (interaction score)
GGCUAGAACUAGUGGAUCCCCCGGCGCCCGGCGGCUCGAGCCCGGGUAAGUGCAAAUAGUCUGCAUGCCGCCGGGCGCCAUGCCUGCAGGUCGACUCUAGAAAACAUG,binding signal,PUM1 PUF domain R6-KWT,3.77 log2 enrichment (interaction score)
GGCUAGAACUAGUGGAUCCCCCGGCGCCCGGCGGCUCGAGCCCGGGUAAGUGUUAAUAGUCUGCAUGCCGCCGGGCGCCAUGCCUGCAGGUCGACUCUAGAAAACAUG,binding signal,PUM1 PUF domain R5-RCG,3.29 log2 enrichment (interaction score)
same,binding signal,PUM1 PUF domain R5-NSC,4.07 log2 enrichment (interaction score)
same,binding signal,PUM1 PUF domain R5-PHL,4.46 log2 enrichment (interaction score)
